CHOP inhibitor: inhibitors of CHOP promoter induction, primary screen, cell-based, unfolded protein response, luciferase reporter. CHO-K1 CHOP-promoter luciferase, tunicamycin-induced, 15-18 h. inhibition, % at 10 µM. AID 2732, 2010. 220,000 tested, 3.8% active;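 active = compounds that reduced the stress-induced luciferase reporter signal by more than about 70% of percent inhibition, limit read from the data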
WT yeast gro inh: growth inhibition of WT strain, primary screen, mitochondrial fusion inhibitor project, WT and mutant strains, chemical genetic; AID 1362, 2008; inhibition, % at 10 µM; mitochondrial fusion phenotypic screen; 190,000 tested, 2.1% active; in the data active = inhibition above about 58%; tested in S. cerevisiae
Arbovirus anti: antivirals against arbovirus infection, primary screen, cell-based, full library, 10K replicate subset; arbovirus infection cell-based antiviral screen; inhibition, % at 10 µM; 200,000 tested, 0.37% active; in the data active = inhibition above about 30%
L major viab: Leishmania major promastigote growth inhibition, primary screen; 200,000 tested, 9% active; inhibition, % at 10 µM; Leishmania major promastigotes, resazurin fluorescence viability; in the data active = inhibition above about 50%;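 also: promastigotes grown with compound for 44 hours at 28 °C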
Of the large screens only hits and unclear results are named; the others gave an inactive call. An excerpt weighted towards active compounds, which were near 12% of everything screened.

OC(COc1cc(Cl)c(Cl)cc1Cl)CN1CCN(c2ncccn2)CC1 (stereo not drawn)	none
Cc1csc(NC(=O)c2cc(-c3ccccc3)nc3ccccc23)n1	WT yeast gro inh 62
CC(=O)c1cc(CN2CCN(Cc3ccccc3)C(CCO)C2)cs1 (stereo not drawn)	L major viab 65
CCOC(=O)C1(Cc2ccccc2C(F)(F)F)CCN(CC(O)CO)CC1 (stereo not drawn)	none
O=C(CSc1nnc(CNC(=O)c2ccco2)o1)Nc1nc2ccccc2s1	none
COc1cc(/C=N/N=C(N)N)ccc1OCc1ccc(Cl)cc1	CHOP inhibitor 78, L major viab 101
O=C(Nc1ccc2oc(-c3cccnc3)nc2c1)c1ccco1	none
Cc1ccc(C)c(NCCC#N)c1	L major viab 53
Cc1cc(N)c2ccccc2[n+]1CCCCCCCCCCCCCC[n+]1c(C)cc(N)c2ccccc21	none (no result: WT yeast gro inh, Arbovirus anti, L major viab)
COc1ccc(-c2nc(CSCC(=O)N3CCc4ccccc4C3)c(C)o2)cc1OC	none
CCOc1ccc2[nH]c(=O)c(CN(Cc3nnnn3Cc3ccco3)C3CCCCC3)cc2c1	none
Cc1csc(N(C(=O)c2ccccc2F)c2ccccc2)n1	none
Cc1ccc(NC(=S)N(CCCN2CCCC(C)C2)Cc2ccco2)cc1C (stereo not drawn)	L major viab 96
Cc1ccc(S(=O)(=O)c2c(C)cc(C)nc2Oc2cccc(C)c2C)cc1	WT yeast gro inh 66
Cc1c(C)n(C(=O)CSc2nc3ccccc3[nH]2)c2ccccc12	CHOP inhibitor 80
COc1cccc(CNC(=O)c2cccc(Br)c2)c1	L major viab 54.0
CC(C)(C)NC(=O)C(c1ccc(O)cc1)N(C(=O)Cn1nnc(-c2ccc(F)cc2)n1)c1ccccc1F (stereo not drawn)	none
Cc1ccc(CSC(Nc2ccc(F)cc2)=C(C#N)C#N)cc1	CHOP inhibitor 75.9, L major viab 57.9
Cc1ccc(-n2ncc3c(=O)n(CC#N)cnc32)cc1C	none
COC(=O)CCC(=O)NC(=S)Nc1ccc(S(=O)(=O)N2CCCC2)cc1	none
Fc1ccc(CCNC(=S)Nc2ccc(F)c(Cl)c2)cc1	CHOP inhibitor 90.4, WT yeast gro inh 76.6
O=c1c2ccccc2nc2n1C(CSc1ccccc1)CS2 (stereo not drawn)	none
CCCCNC(=O)C1CCN(c2nc(OC)nc(OC)n2)CC1	none
O=C(/C=C/c1ccccc1)CC(O)(c1ccccc1)C(F)(F)C(F)F (stereo not drawn)	L major viab 100
O=C(c1nc2ccccn2c1CN1CCC(Cc2ccccc2)CC1)N1CCCC1	L major viab 69
Cc1[nH]nc2c1C(c1ccccc1)C1=C(CC(C)(C)CC1=O)N2 (stereo not drawn)	none (no result: CHOP inhibitor)
COc1ccc2nc(NC(=O)c3cccc(OCc4c(C)noc4C)c3)sc2c1	WT yeast gro inh 73 (no result: CHOP inhibitor)
CN(C)C(=O)COc1ccc2ccc(=O)oc2c1	none
O=C(COC(=O)c1cccnc1Cl)c1ccc(OC(F)F)cc1	none
O=C1COc2ccc(C(=O)/C=C/c3ccccc3)cc2N1	L major viab 83.8
CC1CCN(C(=O)c2[nH]cnc2C(=O)N[C@@H](C)C(=O)OCc2ccccc2)CC1	none (no result: WT yeast gro inh, Arbovirus anti, L major viab)
O=C(NCc1ccccc1)N1CCN(c2ccc(Cl)c(Cl)c2)CC1	CHOP inhibitor 76
CC(=O)N1c2ccccc2N(Cc2ccc(C)cc2C)C(=O)C1(C)C	L major viab 94 (no result: CHOP inhibitor)
CN1CCN(/C=N/c2c(C#N)cnn2C)CC1	none
O=C(Nc1nnc(-c2cccs2)o1)c1cc(-c2ccccc2)nc2ccccc12	WT yeast gro inh 71
S=C1NC[C@H](CC2CCCCC2)N1CCCCC1CCCCC1	none (no result: WT yeast gro inh, Arbovirus anti, L major viab)
CC(=O)Oc1c(Sc2ccccc2[N+](=O)[O-])c(C)nn1C(C)(C)C	CHOP inhibitor 75
CCc1ccc(CNC(=O)Cn2nc(-c3ccc(C)cc3)ccc2=O)cc1	none
Cc1cccc(-n2c(=O)c3c4c(sc3n3c(=S)[nH]nc23)CCC4)c1	Arbovirus anti 34
CC(C)(C)c1ccc(S(=O)(=O)NCC(=O)Nc2ccc(-c3nc4ccccc4s3)cc2)cc1	CHOP inhibitor 96
COCCSc1nc(N)c2c3c(sc2n1)CN(C)CC3	none (no result: WT yeast gro inh, Arbovirus anti, L major viab)
CCOC(=O)c1sc2ccccc2c1OC(=O)c1ccccc1OC	none
COc1ccc(CN2CCN(Cc3ccon3)CC2CCO)c(C)c1C (stereo not drawn)	none (no result: WT yeast gro inh, Arbovirus anti, L major viab)
Cc1ccc(N(CC(=O)Nc2cc(Cl)ccc2Oc2ccccc2)S(C)(=O)=O)cc1C	CHOP inhibitor 89
COCCn1c(-c2ccco2)csc1=Nc1cccnc1	none
CCS(=O)(=O)N1Cc2ccccc2CC1C(=O)Nc1nc2ccccc2s1 (stereo not drawn)	L major viab 67.0
Cc1ccc2nc3c(cc(S(=O)(=O)c4ccccc4)c(=N)n3Cc3ccco3)c(=O)n2c1	L major viab 80.9
O=C1Nc2ccccc2C12OCC1(CO2)COC2(OC1)C(=O)Nc1ccccc12 (stereo not drawn)	L major viab 91

Screens (PubChem BioAssay)
